From PubChem BioAssay (NCI)
Compounds without any hit were thinned out: in the full panel of roughly 83,000, 20% have a hit.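 The endpoint reported here, percent growth, reads 100 for growth as untreated, 0 for no net growth and -100 for all cells dead.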 Activity calls are given as the source filed them. How the source made its calls: active means growth percent below 10; inactive means the rest.

Key:
Assay in all cases: NCI-60 one-dose screen, 48 h (100 = growth as untreated, 0 = no growth, -100 = all killed)
Conditions in all cases: 10 µM unless noted
NCI-H23 lung = tested on: NCI-H23 lung
NCI-H226 lung = tested on: NCI-H226 lung
NCI-H322M lung = tested on: NCI-H322M lung
HOP-62 NSCLC = tested on: HOP-62 NSCLC
NCI-H460 lung = tested on: NCI-H460 lung
HOP-92 NSCLC = tested on: HOP-92 NSCLC
NCI-H522 lung = tested on: NCI-H522 lung
A549/ATCC NSCLC = tested on: A549/ATCC NSCLC
786-0 renal = tested on: 786-0 renal
COLO 205 colon = tested on: COLO 205 colon
DU-145 prostate = tested on: DU-145 prostate
K-562 leukemia = tested on: K-562 leukemia
MALME-3M melanoma = tested on: MALME-3M melanoma
MDA-MB-231 breast = tested on: MDA-MB-231 breast
RXF 393 renal = tested on: RXF 393 renal
SF-268 CNS = tested on: SF-268 CNS
SF-295 CNS = tested on: SF-295 CNS
SF-539 CNS = tested on: SF-539 CNS
UACC-257 melanoma = tested on: UACC-257 melanoma
M14 melanoma = tested on: M14 melanoma

Measured: growth

O=C(Nc1ncc(Cc2ccccc2)s1)c1sc2ccccc2c1Cl
inactive: NCI-H23 lung 40.8% | NCI-H226 lung 65% | NCI-H322M lung 43.4% | HOP-62 NSCLC 25% | HOP-92 NSCLC 76.7% | A549/ATCC NSCLC 26.6% | 786-0 renal 43.2% | COLO 205 colon 16.8% | DU-145 prostate 17% | K-562 leukemia 12.1% | MALME-3M melanoma 51% | MDA-MB-231 breast 55.5% | SF-268 CNS 52.1% | SF-295 CNS 17.7% | UACC-257 melanoma 54.6% | M14 melanoma 11.1%
active: NCI-H460 lung 8.39% | NCI-H522 lung -2.01% | RXF 393 renal -5.07% | SF-539 CNS -1.43%

N=C(N)c1ccc(-c2ccc(-c3cc(Cl)cc(Cl)c3)s2)s1
inactive: NCI-H226 lung 90.8% | HOP-92 NSCLC 50.2%
active: NCI-H23 lung -49.5% | NCI-H322M lung -44.7% | HOP-62 NSCLC -28.3% | NCI-H460 lung -33.9% | NCI-H522 lung -70.6% | A549/ATCC NSCLC -52.8% | 786-0 renal -74.5% | COLO 205 colon -75.4% | DU-145 prostate -72.2% | K-562 leukemia -52.5% | MALME-3M melanoma -13.1% | MDA-MB-231 breast -55.1% | RXF 393 renal -84.2% | SF-268 CNS -43.8% | SF-295 CNS -69.8% | SF-539 CNS -60.6% | UACC-257 melanoma -46.3% | M14 melanoma 1.55%

Cc1cc(C)c2c(c1)N(C)c1ncnc(-n3c(C)nc4cc(C)ccc43)c1CC2C (stereo not given)
inactive: NCI-H23 lung 61.7% | NCI-H226 lung 61.6% | NCI-H322M lung 73.4% | HOP-62 NSCLC 43.7% | NCI-H460 lung 22.6% | HOP-92 NSCLC 11.2% | NCI-H522 lung 19.4% | A549/ATCC NSCLC 26.3% | 786-0 renal 30.1% | COLO 205 colon 54.1% | DU-145 prostate 55.3% | K-562 leukemia 12.4% | MALME-3M melanoma 45.4% | MDA-MB-231 breast 61.2% | SF-268 CNS 45.9% | SF-539 CNS 25.2% | UACC-257 melanoma 25.8% | M14 melanoma 25.3%
active: RXF 393 renal -10.4% | SF-295 CNS 9.14%

COc1cc2c(c(OC)c1OC)C(=O)CC(c1cccc(C(=O)Nc3ccc(C#N)cc3)c1)O2 (stereo not given)
inactive: NCI-H23 lung 78.7% | NCI-H226 lung 46.9% | NCI-H322M lung 90.8% | HOP-62 NSCLC 91.5% | NCI-H460 lung 89.3% | HOP-92 NSCLC 64.6% | NCI-H522 lung 46.8% | A549/ATCC NSCLC 87.4% | 786-0 renal 90.4% | COLO 205 colon 85.8% | DU-145 prostate 88% | K-562 leukemia 42.2% | MALME-3M melanoma 96.9% | MDA-MB-231 breast 73.5% | RXF 393 renal 99.7% | SF-268 CNS 88.9% | SF-295 CNS 77% | SF-539 CNS 93% | UACC-257 melanoma 82.4% | M14 melanoma 72.1%

Nc1ncnc2c1N=C(c1ccc(Cl)cc1)CC(c1cccc(Nc3ccnc4cc(Cl)ccc34)c1)N2 (stereo not given)
inactive: NCI-H23 lung 66.8% | NCI-H226 lung 87.5% | NCI-H322M lung 84.1% | HOP-62 NSCLC 70.4% | NCI-H460 lung 75.6% | HOP-92 NSCLC 44.7% | NCI-H522 lung 93.8% | A549/ATCC NSCLC 84.5% | 786-0 renal 67.5% | COLO 205 colon 66.2% | DU-145 prostate 83.2% | MALME-3M melanoma 84.8% | MDA-MB-231 breast 63.5% | RXF 393 renal 34.1% | SF-268 CNS 53.4% | SF-295 CNS 67% | SF-539 CNS 76% | UACC-257 melanoma 105% | M14 melanoma 64.8%
active: K-562 leukemia -0.992%

C=C1C(=O)O[C@H]2[C@H]1CC/C(COC(=O)/C=C\C(=O)NCc1ccc(Cn3c(=O)sn(CCCCl)c3=O)cc1)=C\CC[C@@]1(C)O[C@@H]21
active: NCI-H522 lung -12% | COLO 205 colon 4.69%
inactive: NCI-H23 lung 84.1% | NCI-H226 lung 92.9% | NCI-H322M lung 107% | HOP-62 NSCLC 87.7% | NCI-H460 lung 93.4% | HOP-92 NSCLC 81.7% | A549/ATCC NSCLC 92.7% | 786-0 renal 67.7% | DU-145 prostate 45.9% | K-562 leukemia 26.7% | MALME-3M melanoma 49.6% | MDA-MB-231 breast 71.9% | RXF 393 renal 86.9% | SF-268 CNS 93.5% | SF-295 CNS 99.4% | SF-539 CNS 79.9% | UACC-257 melanoma 68.9% | M14 melanoma 40.4%

O=CN1N=C(c2cccc(Nc3ccnc4cc(Cl)ccc34)c2)CC1c1ccc(Cl)cc1 (stereo not given)
active: NCI-H23 lung 1.81% | NCI-H522 lung -17.4% | COLO 205 colon -9.28% | RXF 393 renal -4.85%
inactive: NCI-H226 lung 59.4% | NCI-H322M lung 59.6% | HOP-62 NSCLC 24.2% | NCI-H460 lung 19.3% | HOP-92 NSCLC 21.9% | A549/ATCC NSCLC 34.3% | 786-0 renal 28.8% | DU-145 prostate 23.8% | K-562 leukemia 15.8% | MALME-3M melanoma 44.4% | MDA-MB-231 breast 30.2% | SF-268 CNS 37.1% | SF-295 CNS 11.7% | SF-539 CNS 19.2% | UACC-257 melanoma 52.8% | M14 melanoma 21.7%

Cn1c2ccccc2c2c3c(c4c5cc(Br)ccc5n(C)c4c21)C(=O)N(O)C3=O
inactive: NCI-H226 lung 14.8% | NCI-H322M lung 31.8% | HOP-92 NSCLC 40.8% | NCI-H522 lung 25.4% | A549/ATCC NSCLC 40.3% | 786-0 renal 14.6% | COLO 205 colon 23.2% | K-562 leukemia 10.4% | MALME-3M melanoma 42.4% | SF-295 CNS 25.9% | UACC-257 melanoma 48.6%
active: NCI-H23 lung 2.91% | HOP-62 NSCLC 0.364% | NCI-H460 lung 4.42% | DU-145 prostate -50.7% | MDA-MB-231 breast -32% | RXF 393 renal -24.8% | SF-268 CNS -0.663% | SF-539 CNS -27.7% | M14 melanoma -5.5%
